Experimental data from PubChem BioAssay (NCI).
Values joined by “and” are separate entries in the source; they are usually repeats but may differ in a detail not shown here. Equal entries are not always repeated. The panel holds about 83,000 compounds, 20% with a hit somewhere; the sample as a whole holds those more often.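 Step 1: grow cells in 96-well plates. Step 2: add test compound at a single concentration. Step 3: incubate 48 h. Step 4: record percent growth.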 Active and inactive are the calls of the source. The calls were made as follows: active = growth percent below 10; inactive = the rest.

These compounds were tested on MDA-MB-468 breast (assay: NCI-60 one-dose screen, 48 h (100 = growth as untreated, 0 = no growth, -100 = all killed)). Conditions: 10 µM unless noted.

| Structure (SMILES) | growth |
| --- | --- |
| Nc1cc(F)ccc1NC(=O)c1ccc(NC(=O)C/C=C/c2cccnc2)cn1 | -27.4% (active) |
| CC(C)OC(=O)Nc1cc(F)ccc1F | 92.8% (inactive) |
| COc1ccc(C(=O)c2nc3ccccc3n2CC(=O)c2ccc(Cl)cc2)cc1 | 33.8% (inactive) |
| CCN(CC)CCCC(C)Nc1c(C)cnc2cc(Cl)c(C)cc12 (stereo not given) | 99.7% (inactive) |
| O=C(Nc1ccc(Br)c(Cl)c1)c1cc(F)ccc1O | -24.5% (active) |
| CC1=CCC(OC(=O)C(C)(C)CC(O)(C(C)O)C(O)C2(C)C=CC(Cc3ccc(C(C)C)cc3)(C(C)C)CC2)(C(C)C)CC1 (stereo not given) | 83.1% (inactive) |
| CC(=O)OCC1OC(n2cnc3c(=S)nc(N)[nH]c32)C(OC(C)=O)C1OC(C)=O (stereo not given) | 68.5% (inactive) |
| N#Cc1c(-c2ccc(Br)cc2)cc(-c2c[nH]c3ccccc23)nc1N | 7.56% (active) |
| CN(C)c1ccc(/C=C/c2ccnc3ccccc23)cc1 | -9.88% (active) |
| O=C(/C=C/CN1CCCCC1)Nc1cc2c(Nc3ccc(F)c(Cl)c3F)ncnc2cc1OCCOC(F)F | -48.7% (active) |
| Nc1nc2ccccc2c2c(=O)c3cccc(Cl)c3sc12 | -0.88% (active) |
| COc1ccc(-c2cc(-c3cccnc3)nc3sc4c(N)c(C(C)=O)c(-c5ccccc5)nc4c23)cc1OC | 76.3% (inactive) |
| CC(C)NC(=O)c1cc(-c2ccc(NC(=O)Nc3ccc(N4CCOCC4)c(C(F)(F)F)c3)cc2)nc2cccnc12 | 92.1% (inactive) |
| C=C(C)[C@@H]1CC[C@]2(C)[C@H](CC[C@@H]3[C@@H]([C@@](C)(O)CCC=C(C)C)CC[C@]32C)[C@@]1(C)CCC(=O)N1CCN(C)CC1 | -82.2% [100 µM] (active) |
| COc1cc(OC)c2cc(C(=O)c3ccc(C#N)cc3)c(=O)oc2c1 | 94.1% (inactive) |
| CCCCn1c(=O)c(-c2cc(-c3ccc(Cl)cc3)nc(-c3ccc(Cl)cc3)c2)cc2ccc(Cl)cc21 | 95% (inactive) |
| O=C(OC[C@@H]1CO1)c1cccc2c(=O)c3ccccc3[nH]c12 | -52% (active) |
| O=c1[nH][n+](-c2ccc(Br)cc2)no1 | 86.1% (inactive) |
| CC/C(=C(/c1ccc(Cl)cc1)c1ccc(OCCN(CC)CC)cc1)c1ccc(OC)cc1 | 38% (inactive) |
| Cc1[nH]c(C2CC(c3ccc(C(F)(F)F)c(F)c3)=NN2C)c(C)c1C(=O)NCC(F)(F)F (stereo not given) | 81.6% (inactive) |

| Structure (SMILES) | growth |
| --- | --- |
| CCN(CC)c1ccc2nc3ccc(N=Nc4ccc(O)cc4)cc3[n+](-c3ccccc3)c2c1 | -60.7% (active) |
| COC(=O)c1c2c(c(C)[n+]([O-])c1C)C(=O)C(NCc1ccc(F)c(F)c1)=CC2=O | -26.1% (active) |
| COC(=O)c1ccc2oc(NC(=O)c3ccc(Nc4ccc([N+](=O)[O-])cc4C)c([N+](=O)[O-])c3)nc2c1 | 102% (inactive) |
| Cc1ccc(-c2nc(N3CCN(C(=O)Nc4ccc(Cl)c(C(F)(F)F)c4)CC3)c3ccccc3n2)cc1 | 77.2% (inactive) |
| N#Cc1c(-c2ccc(Cl)cc2)nc(NN=Cc2ccc[nH]2)nc1N1CCOCC1 | 78.2% (inactive) |
| CN1CCN(c2ccc(NC(=O)c3nc4ccc5[nH]ncc5c4c4c3CCCC4)cc2C(F)(F)F)CC1 | 44% (inactive) |
| Nc1nn(C(=O)Nc2ccc(Cc3ccccc3)cc2)c2ccc(Cl)cc12 | 72.3% (inactive) |
| CCCCCCCCCCCCCCCCOc1ccccc1NC(=O)CC(C)=O | 111% (inactive) |
| CCOC(=O)C(O)C(O)(c1ccccc1)c1ccccc1 (stereo not given) | 115% (inactive) |
| Cc1ccc(-c2csc(NC(=O)N3CCN(c4cc5c(cc4F)c(=O)c(C(=O)O)cn5C4CC4)CC3)n2)cc1 | -5.11% (active) |
| O=C1/C(=C\c2ccccn2)c2ccccc2N1c1c(Cl)cccc1Cl | -17.2% (active) |
| c1nc(N2CCOCC2)c2[nH]ccc2n1 | 108% (inactive) |
| CC(=O)Nc1nc2c(s1)CCc1c-2cn(S(=O)(=O)c2ccccc2)c1-c1ccccc1 | 61.6% (inactive) |
| COc1cc(-c2ccc3ncnc(NC(C)c4ccccc4)c3c2)cnc1OC (stereo not given) | -3.02% (active) |
| CC1CCC(C)(C)c2ccccc21 (stereo not given) | 99.6% (inactive) |
| COc1ccc(/C(C#N)=C/c2ccccc2OC)cc1 | -14% (active) |
| O=C(/C=C/c1cc([N+](=O)[O-])ccc1Cl)c1ccccc1 | 57.6% (inactive) |
| Cc1cc(C(NC(=O)CCCCCNc2cccc3c2C(=O)N(C2CCC(=O)NC2=O)C3=O)c2ccc3c(c2)OC(F)(F)O3)c(O)c2ncccc12 (stereo not given) | 69% (inactive) |
| Nc1ccccc1SC(CC(=O)c1ccccc1)c1cccc([N+](=O)[O-])c1 (stereo not given) | 85.9% (inactive) and 77.9% (inactive) |
| COC(=O)[C@@H]1[C@H](O)[C@H](C)[C@H](O)[C@H](C)/C=C\C=C(C)C(=O)Nc2c(C)c(OC(C)=O)c3c(c2O)C(=O)C(C)=C2OCOC(=C23)C(C)=C[C@@](C)(O)[C@H](O)[C@@H](C)[C@H]1OC(C)=O | 110% (inactive) |
